According to PubChem BioAssay:

Assay: small-molecule microarray binders of probe aCHRDL2, primary screen, biochemical, biotinylated probe, 635/667 nm fluorescence (AID 1100)
Conditions: higher = more signal

Structure (SMILES) | composite z-score
COCCOC(=O)N1C(=O)[C@@]2(c3cc(C#CC4=CCCCC4)ccc31)[C@H](c1ccccc1OCCO)N1[C@H](c3ccccc3)[C@H](c3ccccc3)OC(=O)[C@H]1[C@@H]2C(=O)Nc1nc2ccccc2s1 | -0.226
CCCNC(=O)[C@@H]1c2ccccc2C(=O)N(C(C)C)[C@H]1c1ccc(CO)cc1 | 0.933
CCCCO[C@H]1C[C@H]2C(I)=C[C@@H]1C(=O)[C@]21CO1 | -0.529
CC(C)(C)OC(=O)CC[C@]1(C(=O)NCC(O)CO)N=C(c2ccc(OCCCO)cc2)O[C@H]1c1ccccc1 (stereo partly specified) | 0.897
C=CC[C@]1(C(=O)O)COC(c2ccc(OCCCO)cc2)=N1 | 0.568
CN1C(=O)C2C=CC(C(O)c3ccccn3)N(N(c3ccccc3)c3ccccc3)C2C1=O (stereo unspecified) | 0.711
[N-]=[N+]=NCc1ccccc1C[C@@]1(C(=O)N2CCOCC2)N=C(c2ccc(OCCCO)cc2)O[C@@H]1c1ccccc1 | 1.18
CC(=O)NCCCC[C@@H]1NC(=O)[C@@H]2C[C@H](C(=O)NCCCC[N+](C)(C)C)[C@H](c3ccc(O)cc3)N2C1=O | -0.295
C[C@H]1NC(=O)[C@@]23C(=O)N[C@@H](Cc4ccccc4)C2[C@H](C)[C@@]2(C)O[C@H]2C3/C=C/C/C=C\CNC(=O)[C@H](Cc2ccccc2)NC1=O (stereo partly specified) | -0.427
[N-]=[N+]=Nc1ccccc1C[C@]1(C(N)=O)N=C(c2ccc(OCCCO)cc2)O[C@H]1c1ccccc1N=[N+]=[N-] | 0.676
O=C1O[C@@H](c2ccccc2)[C@@H](c2ccccc2)N2[C@@H](c3ccc(O)cc3)[C@]3(C(=O)Nc4ccc(C#CC5=CCCCC5)cc43)[C@@H](C(=O)NC[C@H](O)c3ccccc3)[C@H]12 | 0.757
